Screening results deposited in PubChem by National Center for Advancing Translational Sciences (NCATS).
Shown are actives, neighbours in structure and some others; about 8% of the full set was active somewhere.
HT1080NT lethal: qHTS for induction of synthetic lethality in tumor cells producing 2HG: qHTS for the HT-1080-NT fibrosarcoma cell line. HT-1080-NT fibrosarcoma viability, CellTiter-Glo ATP luminescence, 48 h. Potency, µM (highest dose often 46.1 µM), for inactives: at the top dose activity, negative = less viability, actives largely listed as cytotoxic. hit rate 1.6% among 360,000;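 also: NT is the 2HG producing partner of a matched IDH1 knockdown line; 0% = DMSO-treated cells and -100% = media-only wells without cells; nearly all actives have a fitted effect of over 55% in size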
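Luminescent CellTiter-Glo readout after 48 hours of compound exposure at 37 degrees C defined viability of HT-1080-NT cells. Activity was normalized to DMSO wells and cell-free media wells; concentration-response curves were fitted and assigned curve classes.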
MCF10A rerep: A quantitative high throughput screen for small molecules that induce DNA re-replication in MCF 10a normal breast cells; hit rate 2.9% among 350,000; MCF 10A DNA re-replication, Hoechst nuclear intensity, 48 h; AID 624296, 2012; Potency, µM (doses to about 46.1 µM), without a hit: at the highest dose activity, positive = re-replication, usual class: activators; also: % of control where 0% means no effect; nearly all actives have a fitted effect of over 50% in size
KB-V1 MDR tox: qHTS assay for MDR1-selective chemotherapeutics: Primary screen using the drug-selected MDR subline cells KB-V1. hit rate 3.4% among 400,000. Potency, µM (top dose mostly 46.1 µM), usual class: cytotoxic. KB-V1 MDR cells viability, CellTiter-Glo, 72 h; also: % is scaled to controls: 0 for no effect and ±100 for the full control effect; nearly all actives have a fitted effect of over 60% in size
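Following 72 h at 37 degrees C with compound, KB-V1 cell viability was read by CellTiter-Glo luminescence, medium being phenol-red-free DMEM plus 10% FBS; concentration-response parameters came from normalized, curve-fitted qHTS data.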
HT1080 IDH1KD tx: qHTS for induction of synthetic lethality in tumor cells producing 2HG: qHTS for the HT-1080-IDH1KD cell line; Potency, µM (top dose mostly 46.1 µM), for the others: top-dose activity, negative = toxicity, actives largely listed as cytotoxic; hit rate 2% among 360,000; HT-1080 IDH1 knockdown viability, ATP luminescence, 48 h;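 also: 0% = DMSO wells and -100% = cell-free medium wells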
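After a 2 h attachment period, IDH1KD HT-1080 cells took pin-transferred compound for 48 h at 37 °C; ATP-based luminescence after 10 min room-temperature reagent incubation reported viability.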
KB-3-1 tox: qHTS assay for MDR1-selective chemotherapeutics: Primary screen using the parental adenocarcinoma cell KB-3-1; AID 1347075, 2019; Potency, µM (highest dose often 46.1 µM), usual class: cytotoxic; hit rate 1.4% among 400,000; KB-3-1 viability, CellTiter-Glo ATP luminescence, 72 h; also: % is scaled to controls: 0 for no effect and ±100 for the full control effect; nearly all actives have a fitted effect of over 60% in size
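KB-3-1 parental drug-naive adenocarcinoma cells in DMEM/10% FBS, incubated 72 h at 37 C with pin-transferred compounds across a concentration series. Viability by CellTiter-Glo luminescence; concentration-response curves fitted after normalization.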
SW480 rereplic: A quantitative high throughput screen for small molecules that induce DNA re-replication in SW480 colon adenocarcinoma cells; SW480 DNA re-replication, Hoechst DNA content imaging, 48 h; hit rate 1.8% among 340,000; Potency, µM (series often up to 46.1 µM), for inactives: at the top dose re-replication activation, actives largely listed as activators; also: % of control where 0% means no effect; nearly all actives have a fitted effect of over 55% in size
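Treated cells incubate 48 hr (37 C, 5% CO2), are stained 40 min with Hoechst, and nuclear fluorescence is enumerated; a rise in nuclei with high DNA signal marks re-replication.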
* marks the source's active call; other numbers are inactive results; i = inactive; ? = inconclusive; . = not tested or not shown; [ ] = another dose, or the depositor's remark. Calls follow the shape of the dose curve; as a rule, active = well fitted curve in the direction sought with a large enough effect; inconclusive = small, poorly fitted or top-dose-only effect, or another doubt; inactive = no such curve, though single readings can be large; an effect the other way counts as inactive or inconclusive. Potency is read from the fitted curve at half-maximal effect.

SMILES	HT1080NT lethal	MCF10A rerep	KB-V1 MDR tox	HT1080 IDH1KD tx	KB-3-1 tox	SW480 rereplic
O=C(N/N=C/c1ccc(Br)o1)c1cc([N+](=O)[O-])cc([N+](=O)[O-])c1	0%	1%	?	-2%	i	5%
c1cc(CN2CCCCC2)cc(OCCCNc2nc3ccccc3s2)c1	?	?	?	?	i	?
CN(C)c1ccc(NC(=O)/C=C/c2c(Cl)cccc2Cl)cc1	?	16µM*	13µM*	?	?	6%
CN1C(=O)CSc2ccc(NC(=O)N3CCN(c4ccccn4)CC3)cc21	4%	-39%	18µM*	4%	i	-6%
Cc1cccc(N2CCN(C(=O)c3c(-c4ccccc4)noc3C)CC2)c1C	1.2µM*	3.7µM*	3.7µM*	1.3µM*	?	?
COc1cc(-c2cnc3c(NC=O)cc(-c4ccc(N5CCN(C)CC5)cc4)cn23)cc(OC)c1OC	-5%	.	?	?	?	.
CCOC(=O)c1c(-c2ccccc2)csc1NC(=O)CSc1nc(C)cc(C)n1	-9%	?	i	-13%	i	0%
COCCNC(=O)C1CCC(Cn2c(=S)[nH]c3ccccc3c2=O)CC1 (stereo unspecified)	-10%	13%	i	-9%	i	-6%
O=C(Nc1cccc2ncccc12)c1ccc(OCc2ccccc2)cc1	-23%	1.5µM*	?	-17%	i	-33%
CCC1Oc2ccc(C)cc2N(CC(=O)N(Cc2ccc3c(c2)OCO3)CC2CCCO2)C1=O (stereo unspecified)	-1%	7%	6.5µM*	-9%	i	-2%
CC(=O)c1cc(C#N)c(Oc2cccc(C(F)(F)F)c2)nc1C	0%	-2%	i	3%	i	-3%
O=C(CSc1nnnn1-c1cccc(F)c1)NC1CCCCC1	0%	-3%	18µM*	-1%	i	-7%
CN1C(=O)/C(=C\c2cc(N=Nc3ccccc3)ccc2O)SC1=S	-7%	2.9µM*	?	-7%	?	-1%
C#CCn1cc(/C=N/Nc2nc3ccccc3[nH]2)c2ccccc21	16µM*	?	i	?	i	?
Cc1nn(-c2ccccc2)nc1C(=O)c1c(C)[nH]n(-c2ccccc2)c1=O	2%	?	21µM*	5%	16µM*	23%
CC(C)NC(=O)C1(C)Cc2c(-c3cccc(C(F)(F)F)c3)ccnc2O1 (stereo unspecified)	8%	.	i	0%	i	.
COc1cc(OC)c(N(C)S(=O)(=O)c2cccc(C(=O)OCC(=O)c3c[nH]c4ccccc34)c2)cc1Cl	-20%	18%	?	?	i	?
CCOP(=O)(OCC)C(NC(=O)Nc1cccc(Cl)c1)C(N)=O (stereo unspecified)	3%	2%	?	-1%	i	1.5µM*
Cc1cc(-n2c(C)cc(C(=O)CSc3[nH]c(=O)cc(C(F)(F)F)c3C#N)c2C)no1	-4%[9.24 µM]	?	i	0%	i	3.3µM*
COc1cc(/C=N/NC(=O)c2ccc(CN3C(=O)c4cccc5cccc3c45)cc2)cc(OC)c1O	-29%	9%	i	?	?	-4%
Cc1ccc(C(=O)Nc2cc(-c3ccn[nH]3)c(C)n(N)c2=O)cc1	-2%	-45%	i	-3%	i	-32%
Cc1ccccc1S(=O)(=O)N1C[C@H]2CON(C)[C@H]2C[C@H]1c1cccc(N2CCOCC2)c1	-1%	-8%	i	-1%	?	-4%
OC(CNc1nc(C(F)(F)F)nc2ccccc12)c1ccccc1 (stereo unspecified)	?	-2%	12µM*	?	?	3%
COc1ccc(N(CC(=O)Nc2cccc(C)c2C)S(=O)(=O)c2c(C)n[nH]c2C)cc1	-16%	7%	18µM*	4%	i	-2%
CC(C)(C)C1CCc2onc(C(=O)Nc3ccc(F)cc3F)c2C1 (stereo unspecified)	-1%	-2%	23µM*	4%	i	0%
SMILES	HT1080NT lethal	MCF10A rerep	KB-V1 MDR tox	HT1080 IDH1KD tx	KB-3-1 tox	SW480 rereplic
Cc1nn(-c2ccc(Cl)cc2)c2sc(C(=O)c3c(N)n(C)c(=O)n(C)c3=O)cc12	-18%	-191%[0.0737 µM]	i	-15%	i	-13%
COc1cc2c(cc1OC)C(c1ccc(-c3cc(Cl)ccc3Cl)o1)=NCC2	-7%	?	5.2µM*	-7%	?	16µM*
Cc1ccc(C2c3[nH]c4ccccc4c3C[C@H]3C(=O)N(c4ccccc4C(=O)NCCCN4CCOCC4)C(=O)N23)cc1 (stereo partly specified)	?	?	i	29µM*	i	24%
COc1cccc(N2CCN(C(=O)c3cc(C)oc3C)CC2)c1	?	?	15µM*	?	23µM*	?
Cc1ccc(-c2nc(NCCCN(C)C)c3ccccc3n2)cc1	?	.	i	?	i	.
C=CC[C@H](CC(=O)N[C@H](CO)Cc1ccccc1)C(=O)N[C@@H](COC(=O)[C@@H](CC=C)CC(=O)OC(C)(C)C)Cc1c[nH]c2ccccc12	-20%	29%	i	?	?	15%
CC(C)n1c(O)c(N=Nc2ccc(Cl)nn2)c2ccccc21	-3%	0%	12µM*	4%	i	-4%
Cc1cc(C)cc(NC(=O)Cn2cc(C=O)c3ccccc32)c1	0%	?	?	-10%	i	6%
COc1cc(OC)cc(C(=O)N/N=C/c2ccc(OC)c(COc3ccc4ccccc4c3)c2)c1	?	?	?	21µM*	?	?
Cc1c(Cc2ccccc2)sc(/N=C/c2c(O)ccc3ccccc23)c1C(N)=O	?	12µM*	?	?	i	?
COC(=O)c1ccc(/C=N\NC(=O)c2c(C)nc3ccc(Cl)cn23)cc1	-11%	3%	?	-5%	i	-2%
COc1cc(S(=O)(=O)NCCCN2CCOCC2)ccc1Cl	4%	5%	i	-22%	i	10%
Cc1ccc2nc(NC(=O)CCNS(=O)(=O)c3ccc(Br)s3)sc2c1	?	?	18µM*	?	i	0%
OC[C@H]1O[C@@H](n2cnc3c(NC4CCCC4)nc(Cl)nc32)[C@H](O)[C@@H]1O	-4%	-9%	i	7%	i	4%
Nc1ccc(C(=O)N/N=C/c2cn(Cc3ccccc3)c3ccccc23)cc1	-17%	-1%	29µM*	?	?	-3%
